Results as given in PubChem BioAssay (NCI).
The panel holds about 83,000 compounds, 20% with a hit somewhere; the sample as a whole holds those more often.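 In brief: 96-well plates, 48 h treatment, single concentration, percent growth endpoint.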 A number with no mark means an inactive call. The source made the active and inactive calls. How the source made its calls: active means growth percent below 10; inactive means the rest.

Columns and labels:
Assay in all cases: NCI-60 one-dose screen, 48 h (100 = growth as untreated, 0 = no growth, -100 = all killed)
[1] = tested on: NCI-H23 lung; conditions: 10 µM unless noted
[2] = tested on: NCI-H226 lung; conditions: 10 µM unless noted
[3] = tested on: NCI-H322M lung; conditions: 10 µM unless noted
[4] = tested on: NCI-H460 lung; conditions: 10 µM unless noted
[5] = tested on: HOP-92 NSCLC; conditions: 10 µM
[6] = tested on: A549/ATCC NSCLC; conditions: 10 µM unless noted
[7] = tested on: 786-0 renal; conditions: 10 µM unless noted
[8] = tested on: COLO 205 colon; conditions: 10 µM unless noted
[9] = tested on: DU-145 prostate; conditions: 10 µM unless noted
[10] = tested on: K-562 leukemia; conditions: 10 µM unless noted
[11] = tested on: MALME-3M melanoma; conditions: 10 µM unless noted
[12] = tested on: MDA-MB-231 breast; conditions: 10 µM unless noted
[13] = tested on: RXF 393 renal; conditions: 10 µM unless noted
[14] = tested on: SF-268 CNS; conditions: 10 µM unless noted
[15] = tested on: SF-295 CNS; conditions: 10 µM unless noted
[16] = tested on: SF-539 CNS; conditions: 10 µM unless noted
[17] = tested on: UACC-257 melanoma; conditions: 10 µM unless noted
[18] = tested on: M14 melanoma; conditions: 10 µM unless noted
[19] = tested on: HOP-62 NSCLC; conditions: 10 µM unless noted
[20] = tested on: NCI-H522 lung; conditions: 10 µM unless noted

SMILES	growth [1]	growth [2]	growth [3] [%]	growth [4]	growth [5]	growth [6]	growth [7]	growth [8]	growth [9]	growth [10]	growth [11]	growth [12]	growth [13]	growth [14]	growth [15]	growth [16]	growth [17]	growth [18] [%]	growth [19]	growth [20]
COc1ccc(/C(N)=N/C(N)=N/c2nc3ccccc3s2)cc1	67.8%	77.8%	98.4	82.5%	85.5%	33.1%	79%	103%	81%	32.9%	94.4%	76%	65.7%	78.9%	52%	90.5%	98.5%	81.4	–	–
CCOc1ccc(NC2=C(Cl)C(=O)c3nc(C)ccc3C2=O)cc1	-61% (active)	-52.6% (active)	–	13.4%	-87% (active)	46.2%	8.39% (active)	98.2%	-92.7% (active)	-4.17% (active)	-90.6% (active)	-71.7% (active)	–	32.3%	51%	-58.8% (active)	-89.2% (active)	–	72.1%	-61.6% (active)
CN(C)CCNC(=O)c1ccc(-c2nc3ccc4[nH]ncc4c3c3c2CCC3)cc1	-15.2% (active)	10.8%	–	1.65% (active)	-29.8% (active)	7.96% (active)	12%	-11.6% (active)	5.47% (active)	11.3%	-0.0162% (active)	-2.41% (active)	–	-8.73% (active)	2.24% (active)	-31.2% (active)	47.7%	–	5.66% (active)	-40.6% (active)
CC/C(=C/c1cc(OC)ccc1O)c1ccc2cc(OC)ccc2[o+]1	64.2%	78%	–	33.6%	71%	–	65.9%	56.1%	68.6%	20.3%	53.1%	66.2%	–	61.6%	52.2%	52.7%	65.6%	–	69.8%	24.2%
Cc1ccc(CSc2nc(-c3ccc(Cl)cc3)c(C#N)c(N3CCOCC3)n2)cc1	95%	94.4%	103	96.2%	–	91.8%	87.5%	125%	105%	91.5%	108%	98.9%	88.3%	95.5%	98.6%	99.1%	97.6%	98	–	78.4%
COc1ccc(S(=O)(=O)NCCCNc2nccc(-c3[nH]c(-c4ccccc4)nc3-c3ccc(Cl)c(O)c3)n2)cc1	83.4%	103%	–	85.6%	114%	102%	125%	86.3%	89.3%	55.2%	-7% (active)	61.4%	140%	92%	96.4%	101%	23.6%	–	91.7%	69.1%
COc1cc(/C=N/NC(=O)c2cn(C3CC3)c3c(OC)c(N4CC5CCCNC5C4)c(F)cc3c2=O)ccc1O (configuration not stated)	55.4%	87.3%	–	-66.6% (active)	79.5%	-21.4% (active)	-62.2% (active)	35.6%	46.5%	-25.5% (active)	89.2%	-27.4% (active)	–	82.1%	100%	-9.11% (active)	104%	–	96%	46.8%
Cc1cc(C)n(C(=O)c2sc(=S)n(-c3ccccc3)c2N=Nc2c(N)n[nH]c2N)n1	104%	102%	–	108%	114%	102%	111%	109%	110%	105%	73.9%	89.2%	116%	104%	104%	99.1%	106%	–	103%	93.2%
Cc1ccc(-c2nn(-c3ccccc3)cc2/C=C/C(=O)c2ccc(NC(=O)CCCCCCC(=O)NO)cc2)cc1	93.6%	95.8%	–	68.1%	96.4%	76.9%	56.8%	96.2%	79.1%	43.2%	122%	78.6%	-2.12% (active)	81.8%	88%	82.5%	82.3%	–	86.4%	40.4%
